# Assay results from PubChem BioAssay (Tox21).
# Several values for one entry are separate records, joined by “and”; a condition that tells them apart may be missing. Equal values may be shown once. Where a structure was tested more than once in an assay, its records may differ in their call. Activity calls are given as the source filed them. Where a call stands in place of a potency, no number is given. Unless noted, calls follow the shape of the dose curve; as a rule, active = well fitted curve in the direction sought with a large enough effect in the repeat runs; inconclusive = weak or mixed curves; inactive = no such curve, though single readings can be large; an effect the other way counts as inactive or inconclusive.
# Columns and labels:
# [1] = qHTS assay to identify small molecule antagonists of the thyroid receptor (TR) signaling pathway - cell viability counter screen (AID 743064); also: nearly all actives have a fitted effect of over 50% in size; also: potency is read from the fitted curve at half-maximal effect
# Procedure, shortened: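 Fluorescence from CellTiter-Fluor, added after 23.5 h exposure at 37 °C, reported viability of GH3.TRE-Luc cells co-treated with compound and 1 nM T3. Measured in the same wells as the luciferase TR readout.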
# [2] = system: thyroid hormone receptor (rat, GH3 cells); experiment: qHTS assay to identify small molecule agonists of the thyroid receptor (TR) signaling pathway (AID 743066; calls by dose curve)
# [3] = target: Estrogen receptor (Homo sapiens) (UniProt P03372); experiment: qHTS assay to identify small molecule antagonists of the estrogen receptor alpha (ER-alpha) signaling pathway (AID 743069; active = well fitted curve in the direction sought with a large enough effect in the signal ratio in the repeat runs, not every such curve was filed as active; inconclusive = weak or mixed curves, or effect the other way; inactive = no such curve, though single readings can be large or run the other way; the % refers to the signal ratio)
# Procedure, shortened: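 Screening used a UAS-driven beta-lactamase reporter integrated into HEK293 cells expressing ER-alpha, stimulated with 17beta-estradiol alongside test compounds over 18 hr at 37C; signal came from LiveBLAzer B/G FRET fluorescence.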
# [4] = qHTS assay to identify small molecule antagonists of the estrogen receptor alpha (ER-alpha) signaling pathway - cell viability counter screen (AID 743074; calls by dose curve; also: nearly all actives have a fitted effect of over 45% in size)
# [5] = target: Estrogen receptor (Homo sapiens) (UniProt P03372); experiment: qHTS assay to identify small molecule agonists of the estrogen receptor alpha (ER-alpha) signaling pathway (AID 743075; calls by dose curve; also: potency is read from the fitted curve at half-maximal effect)
# [6] = qHTS assay to identify small molecule antagonists of the estrogen receptor alpha (ER-alpha) signaling pathway using the BG1 cell line - cell viability counter screen (AID 743081);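 also: compound given together with 17beta-estradiol as the ER stimulus; nearly all actives have a fitted effect of over 45% in size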
# Aromatase (Homo sapiens) = Aromatase (Homo sapiens) (UniProt P11511); experiment: qHTS assay to identify aromatase inhibitors (AID 743083); also: nearly all actives have a fitted effect of over 55% in size
# [7] = qHTS assay to identify aromatase inhibitors - cell viability counter screen (AID 743084);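 also: cells stimulated with testosterone during compound exposure; nearly all actives have a fitted effect of over 55% in size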
# [8] = target: Aryl hydrocarbon receptor (Homo sapiens) (UniProt P35869); experiment: qHTS assay to identify small molecule that activate the aryl hydrocarbon receptor (AhR) signaling pathway (AID 743085);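 also: HG2L7.5c1 human HepG2 liver cells with stably integrated DRE-driven firefly reporter; nearly all actives have a fitted effect of over 15% in size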
# Procedure, shortened: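 Cell line HG2L7.5c1 (human hepatoma, 20× DRE-luc). Plated, 5 h 37C, compound/DMSO added, 24 h 37C. CellTiter-Fluor 30 min 37C → fluorescence; then ONE-Glo 30 min RT → luminescence.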
# [9] = qHTS assay to identify small molecule that activate the aryl hydrocarbon receptor (AhR) signaling pathway - cell viability counter screen (AID 743086);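 also: HepG2 liver cells carrying the AhR DRE luciferase reporter; nearly all actives have a fitted effect of over 45% in size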
# Procedure, shortened: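 HepG2-AhR-luc (HG2L7.5c1) cells, 4000/well, were preincubated 5 h at 37C, exposed to compound in qHTS format for 24 hr at 37C, then given CellTiter-Fluor for 30 min; viability was read as fluorescence in the reporter wells.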
# [10] = target: Peroxisome proliferator-activated receptor gamma (Homo sapiens) (UniProt P37231); experiment: qHTS assay to identify small molecule agonists of the peroxisome proliferator-activated receptor gamma (PPARg) signaling pathway (AID 743094; active = well fitted activation curve with a large enough effect in the signal ratio in the repeat runs, not every such curve was filed as active; inconclusive = weak or mixed curves, or effect the other way; inactive = no such curve, though single readings can be large or run the other way; the % refers to the signal ratio)
# Procedure, shortened: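 Cells from the PPARg UAS-bla HEK293H line are plated and incubated 5 h at 37C. Compounds in DMSO are pinned in and left 17 h at 37C. LiveBLAzer B/G substrate is then added for 1 h at room temperature before fluorescence is measured.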
# [11] = qHTS assay to identify small molecule antagonists of the peroxisome proliferator-activated receptor gamma (PPARg) signaling pathway - cell viability counter screen (AID 743194); conditions: Potency: co-treated with 50 nM rosiglitazone; also: nearly all actives have a fitted effect of over 55% in size
# Procedure, shortened: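 PPARg-UAS-bla HEK293H cells were plated, rested 5 h at 37 C, then treated with compounds plus rosiglitazone (50 nM final) for 17 h at 37 C; viability was then read by CellTiter-Glo luminescence after 30 min at room temperature.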
# [12] = qHTS assay for small molecule agonists of the antioxidant response element (ARE) signaling pathway (AID 743202; active = well fitted activation curve with a large enough effect in the signal ratio in the repeat runs, not every such curve was filed as active; inconclusive = weak or mixed curves, or effect the other way; inactive = no such curve, though single readings can be large or run the other way; the % refers to the signal ratio)
# Procedure, shortened: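 Steps: seed ARE-bla HepG2 cells (2,000/well); incubate 5 h at 37 C; add compounds by pin tool; incubate 16 h at 37 C; add FRET substrate; read fluorescence after 2 h at RT.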
# [13] = qHTS assay for small molecule agonists of the antioxidant response element (ARE) signaling pathway - cell viability counter screen (AID 743203; calls by dose curve; also: nearly all actives have a fitted effect of over 55% in size)
# Procedure, shortened: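 Cytotoxicity was tested in parallel with the ARE reporter screen. ARE-bla HepG2 cells were exposed to compounds for 16 hrs, and viability was taken from CellTiter-Glo luminescence.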
# [14] = qHTS assay for small molecule activators of the heat shock response signaling pathway - cell viability counter screen (AID 743209); also: nearly all actives have a fitted effect of over 50% in size; also: potency is read from the fitted curve at half-maximal effect
# Procedure, shortened: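 Cytotoxicity counter screen run in parallel with the HSE beta-lactamase reporter, using the same wells. HeLa HSE-bla cells received compound for 5 h at 37 C; ATP-based CellTiter-Glo luminescence was measured after 30 min at room temperature.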
# [15] = qHTS assay for small molecule activators of the heat shock response signaling pathway (AID 743210; active = well fitted activation curve with a large enough effect in the signal ratio in the repeat runs, with a control signal flat, not every such curve was filed as active; inconclusive = weak or mixed curves; the % refers to the signal ratio;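 also: HeLa cells with beta-lactamase reporter driven by heat shock elements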)
# Procedure, shortened: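 Activation of heat shock element-controlled beta-lactamase expression is measured in HeLa cells by LiveBLAzer FRET fluorescence, with compound exposure lasting 5 h at 37 C and substrate loading 2.5 h at room temperature.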
# [16] = target: Estrogen receptor (Homo sapiens) (UniProt P03372); experiment: qHTS assay to identify small molecule agonists of the estrogen receptor alpha (ER-alpha) signaling pathway using the BG1 cell line (AID 743079); conditions: BG1Luc4E2 cells, ERE-luciferase agonist, 22 h; also: nearly all actives have a fitted effect of over 20% in size; also: potency is read from the fitted curve at half-maximal effect
# [17] = qHTS assay to identify small molecule antagonists of the estrogen receptor alpha (ER-alpha) signaling pathway using the BG1 cell line (AID 743080; calls by dose curve;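 also: BG1 cells stimulated with 17beta-estradiol alongside compound; nearly all actives have a fitted effect of over 25% in size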; also: potency is read from the fitted curve at half-maximal effect)
# Procedure, shortened: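 BG1-Luc-4E2 cells (endogenous full-length ER-alpha, 4xERE luciferase) hormone-starved 5 days in charcoal-stripped FBS, plated 4,000/well for 24 h, then compound plus 17beta-estradiol for 21.5 h at 37 C; ONE-Glo luminescence read.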
# [18] = target: Peroxisome proliferator-activated receptor gamma (Homo sapiens) (UniProt P37231); experiment: qHTS assay to identify small molecule antagonists of the peroxisome proliferator-activated receptor gamma (PPARg) signaling pathway (AID 743191; calls by dose curve; also: nearly all actives have a fitted effect of over 30% in size)
# Procedure, shortened: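 GeneBLAzer PPARg UAS-bla HEK293H cells carrying a UAS-driven beta-lactamase reporter were plated at 3000 cells/well, preincubated 5 h at 37C, then given compound for 17 h at 37C; LiveBLAzer B/G FRET substrate was read after 1 h at room temperature.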
# [19] = qHTS assay to identify small molecule antagonists of the thyroid receptor (TR) signaling pathway (AID 743065)
# Procedure, shortened: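 GH3.TRE-Luc rat pituitary cells carrying two TR response elements driving luciferase were plated for 4 h, given compound plus 1 nM T3 (final), and incubated 23.5 h at 37 C. ONE-Glo luminescence measured reporter inhibition; CellTiter-Fluor fluorescence tracked cytotoxicity.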
# Chain of Estrogen receptor (Homo sapiens) (P03372 whole entry, looked up): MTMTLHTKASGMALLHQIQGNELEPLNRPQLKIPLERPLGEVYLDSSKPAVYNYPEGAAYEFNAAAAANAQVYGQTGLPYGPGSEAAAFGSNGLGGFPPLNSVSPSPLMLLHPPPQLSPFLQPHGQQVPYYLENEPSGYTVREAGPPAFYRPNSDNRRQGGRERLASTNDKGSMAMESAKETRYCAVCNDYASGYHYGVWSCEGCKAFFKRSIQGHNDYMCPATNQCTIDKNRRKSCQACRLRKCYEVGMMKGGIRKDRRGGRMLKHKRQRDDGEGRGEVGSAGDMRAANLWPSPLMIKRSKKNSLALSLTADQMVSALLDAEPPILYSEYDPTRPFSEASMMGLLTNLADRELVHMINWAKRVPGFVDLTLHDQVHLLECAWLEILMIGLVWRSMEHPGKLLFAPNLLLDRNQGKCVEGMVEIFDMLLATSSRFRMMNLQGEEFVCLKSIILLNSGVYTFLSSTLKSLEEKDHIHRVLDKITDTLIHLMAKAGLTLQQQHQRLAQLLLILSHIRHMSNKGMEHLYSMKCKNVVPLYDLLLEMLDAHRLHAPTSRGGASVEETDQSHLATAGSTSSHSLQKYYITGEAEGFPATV
# Chain of Peroxisome proliferator-activated receptor gamma (Homo sapiens) (P37231 whole entry, looked up): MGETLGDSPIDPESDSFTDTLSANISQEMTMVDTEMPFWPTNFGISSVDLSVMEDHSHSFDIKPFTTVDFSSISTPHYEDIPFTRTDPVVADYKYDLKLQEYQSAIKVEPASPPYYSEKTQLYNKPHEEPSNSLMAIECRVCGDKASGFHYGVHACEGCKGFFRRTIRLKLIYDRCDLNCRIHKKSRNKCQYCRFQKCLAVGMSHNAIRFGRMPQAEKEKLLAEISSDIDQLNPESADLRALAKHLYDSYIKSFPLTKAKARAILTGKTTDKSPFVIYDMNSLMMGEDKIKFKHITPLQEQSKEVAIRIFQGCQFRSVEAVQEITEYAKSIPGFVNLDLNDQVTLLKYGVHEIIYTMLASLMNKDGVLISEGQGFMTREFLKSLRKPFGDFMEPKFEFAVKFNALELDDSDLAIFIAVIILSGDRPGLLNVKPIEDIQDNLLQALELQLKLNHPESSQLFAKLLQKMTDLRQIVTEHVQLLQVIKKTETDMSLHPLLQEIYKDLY
# Chain of Aromatase (Homo sapiens) (P11511 whole entry, looked up): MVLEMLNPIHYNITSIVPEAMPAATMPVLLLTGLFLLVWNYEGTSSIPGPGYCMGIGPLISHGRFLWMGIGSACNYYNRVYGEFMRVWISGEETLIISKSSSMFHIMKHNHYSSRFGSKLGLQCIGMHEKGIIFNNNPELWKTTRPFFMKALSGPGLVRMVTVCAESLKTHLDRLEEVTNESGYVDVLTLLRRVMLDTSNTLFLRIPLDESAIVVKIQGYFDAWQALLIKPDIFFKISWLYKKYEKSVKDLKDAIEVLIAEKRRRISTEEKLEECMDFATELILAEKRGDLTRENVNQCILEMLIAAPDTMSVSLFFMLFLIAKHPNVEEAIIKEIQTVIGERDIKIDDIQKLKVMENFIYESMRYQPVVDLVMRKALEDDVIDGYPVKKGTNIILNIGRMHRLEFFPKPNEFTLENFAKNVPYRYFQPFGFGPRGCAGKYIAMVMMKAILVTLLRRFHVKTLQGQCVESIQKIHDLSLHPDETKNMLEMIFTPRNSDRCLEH
# Chain of Aryl hydrocarbon receptor (Homo sapiens) (P35869 whole entry, looked up): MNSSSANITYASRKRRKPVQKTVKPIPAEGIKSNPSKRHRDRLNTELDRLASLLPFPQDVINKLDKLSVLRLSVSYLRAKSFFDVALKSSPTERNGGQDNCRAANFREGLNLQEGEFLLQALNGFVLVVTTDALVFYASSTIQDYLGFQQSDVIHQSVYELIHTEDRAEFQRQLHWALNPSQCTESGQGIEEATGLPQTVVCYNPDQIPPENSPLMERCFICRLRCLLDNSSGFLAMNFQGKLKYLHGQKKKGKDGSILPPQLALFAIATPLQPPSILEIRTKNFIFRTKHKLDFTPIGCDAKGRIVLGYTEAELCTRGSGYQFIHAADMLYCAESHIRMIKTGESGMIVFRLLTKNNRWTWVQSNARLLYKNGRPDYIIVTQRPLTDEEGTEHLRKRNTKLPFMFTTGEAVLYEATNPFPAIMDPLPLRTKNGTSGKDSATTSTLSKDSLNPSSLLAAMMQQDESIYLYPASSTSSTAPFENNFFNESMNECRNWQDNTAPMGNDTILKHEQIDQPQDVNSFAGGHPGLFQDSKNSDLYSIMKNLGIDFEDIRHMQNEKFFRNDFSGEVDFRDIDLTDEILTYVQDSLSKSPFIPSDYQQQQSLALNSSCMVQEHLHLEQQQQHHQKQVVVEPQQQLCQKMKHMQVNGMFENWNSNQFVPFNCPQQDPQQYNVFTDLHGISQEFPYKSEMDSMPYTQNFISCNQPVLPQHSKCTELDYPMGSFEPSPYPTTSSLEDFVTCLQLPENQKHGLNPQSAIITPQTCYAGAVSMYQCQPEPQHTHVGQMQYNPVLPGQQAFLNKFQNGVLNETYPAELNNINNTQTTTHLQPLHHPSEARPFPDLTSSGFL
compound,measurement,setting,value
CC1CCCCC1NC(=O)Nc1ccccc1 (stereo unspecified),Potency,[1],inactive
same,Potency,[2],inactive
same,Potency,[3],inactive
same,outcome,[4],inactive
same,Potency,[5],inactive
same,Potency,[6],inactive
same,Potency,Aromatase (Homo sapiens),inactive
same,Potency,[7],inactive
same,Potency,[8],inactive
same,outcome,[9],inactive
same,outcome,[10],inactive
same,Potency,[11],inactive
same,Potency,[12],inactive
same,Potency,[13],inactive
same,Potency,[14],inactive
same,outcome,[15],inactive
CS(=O)(=O)c1cc(C(F)(F)F)ccc1C(=O)c1cnoc1C1CC1,Potency,[1],inactive
same,Potency,[2],inactive
same,Potency,[3],inactive
same,outcome,[4],inactive
same,Potency,[5],inactive
same,activation,[16]; at 70.3 µM (top of the series),0.699% (inactive)
same,Potency,[17],inactive
same,Potency,[6],inactive
same,Potency,Aromatase (Homo sapiens),inactive
same,Potency,[7],inactive
same,Potency,[8],inactive
same,outcome,[9],inactive
same,outcome,[10],inactive
same,Potency,[11],inactive
same,Potency,[12],inactive
same,Potency,[13],inactive
same,Potency,[14],inactive
same,outcome,[15],inactive
O=C(Cc1ccccc1)OCc1ccccc1,Potency,[1],inactive
same,Potency,[2],inactive
same,outcome,[4],inactive
same,Potency,[5],inactive
same,activation,[16]; at 95 µM (top of the series),2.04% (inactive)
same,Potency,[17],inactive
same,Potency,[6],inactive
same,Potency,Aromatase (Homo sapiens),inactive
same,Potency,[7],inactive
same,outcome,[9],inactive
same,outcome,[10],inactive
same,Potency,[18],inactive
same,Potency,[11],inactive
same,Potency,[12],inactive
same,Potency,[13],inactive
same,Potency,[14],inactive
same,outcome,[15],inactive
Nc1cnn(-c2ccccc2)c(=O)c1Cl,Potency,[1],inactive
same,Potency,[2],inactive
same,Potency,[3],inactive
same,outcome,[4],inactive
same,Potency,[5],inactive
same,activation,[16]; at 70.3 µM (top of the series),6.72% (inactive)
same,Potency,[17],inactive
same,Potency,[6],inactive
same,Potency,Aromatase (Homo sapiens),inactive
same,Potency,[7],inactive
same,outcome,[9],inactive
same,outcome,[10],inactive
same,Potency,[11],inactive
same,Potency,[12],inactive
same,Potency,[13],inactive
same,Potency,[14],inactive
same,outcome,[15],inactive
COc1cc(OC)nc(NC(=O)NS(=O)(=O)c2ncccc2C(=O)N(C)C)n1,Potency,[1],inactive
same,Potency,[2],inactive
same,outcome,[4],inactive
same,Potency,[5],inactive
same,activation,[16]; at 70.3 µM (top of the series),9.83% (inactive)
same,Potency,[6],inactive
same,Potency,Aromatase (Homo sapiens),inactive
same,Potency,[7],inactive
same,Potency,[8],inactive
same,outcome,[9],inactive
same,outcome,[10],inactive
same,Potency,[18],inactive
same,Potency,[11],inactive
same,Potency,[12],inactive
same,Potency,[13],inactive
same,Potency,[14],inactive
same,outcome,[15],inactive
CCN(CC)C(=O)[C@@H]1C=C2c3cccc4[nH]cc(c34)C[C@H]2N(C)C1,Potency,[1],inactive
same,Potency,[2],inactive
same,outcome,[4],inactive
same,Potency,[5],inactive and 8.49 µM [inconclusive] (active)
same,Potency,[16],0.944 µM (active)
same,activation,[16]; at 260 µM (top of the series),-12% (inactive)
same,Potency,Aromatase (Homo sapiens),inactive
same,Potency,[7],inactive
same,outcome,[9],inactive
same,outcome,[10],inactive
same,Potency,[11],inactive
same,Potency,[13],inactive
same,outcome,[15],inactive
C=CCC1=C(C)[C@@H](OC(=O)[C@@H]2[C@@H](C=C(C)C)C2(C)C)CC1=O,Potency,[1],61.1 µM (active)
same,Potency,[19],61.1 µM (active)
same,outcome,[4],inactive
same,Potency,[5],inactive
same,Potency,[17],54.5 µM (active)
same,Potency,[6],inactive
same,Potency,[7],inactive
same,Potency,[8],inactive
same,outcome,[9],inactive
same,Potency,[11],inactive
same,Potency,[14],49 µM (active)
CCCCc1c(C)nc(NCC)[nH]c1=O,Potency,[1],inactive
same,Potency,[2],inactive
same,Potency,[3],inactive
same,outcome,[4],inactive
same,Potency,[5],inactive
same,activation,[16]; at 70.3 µM (top of the series),0.176% (inactive)
same,Potency,[17],inactive
same,Potency,[6],inactive
same,Potency,Aromatase (Homo sapiens),inactive
same,Potency,[7],inactive
same,Potency,[8],inactive
same,outcome,[9],inactive
same,outcome,[10],inactive
same,Potency,[18],inactive
same,Potency,[11],inactive
same,Potency,[12],inactive
same,Potency,[14],inactive
